Data on 38 molecules can be found in PubChem BioAssay (Tox21).

SMILES strings stand for the structures. Several values for one entry are separate records, joined by “and”; a condition that tells them apart may be missing. Equal values may be shown once. Results filed as inconclusive are left out. A call without a number means that no potency is given here. More than one record can exist for a structure, and the calls need not agree. Activity calls are given as the source filed them. Calls follow the shape of the full dose curve.
Potency is read from the fitted curve at half-maximal effect.

Muscarinic acetylcholine receptor M1 (Homo sapiens), sequence (P11229 whole entry, looked up): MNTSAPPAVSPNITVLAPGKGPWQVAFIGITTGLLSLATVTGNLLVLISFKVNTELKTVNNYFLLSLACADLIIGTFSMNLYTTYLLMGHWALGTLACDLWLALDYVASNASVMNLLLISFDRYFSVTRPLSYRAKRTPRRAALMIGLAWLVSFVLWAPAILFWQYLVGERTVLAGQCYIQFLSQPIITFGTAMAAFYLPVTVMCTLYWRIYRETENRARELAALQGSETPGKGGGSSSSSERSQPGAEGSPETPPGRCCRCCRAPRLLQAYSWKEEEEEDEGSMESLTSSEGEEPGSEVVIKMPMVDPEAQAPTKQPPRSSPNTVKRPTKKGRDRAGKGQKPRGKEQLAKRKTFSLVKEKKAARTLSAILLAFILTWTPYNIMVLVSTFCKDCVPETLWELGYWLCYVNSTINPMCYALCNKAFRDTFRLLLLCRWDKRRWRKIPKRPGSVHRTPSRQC

In one experiment the target is 5-hydroxytryptamine receptor 2A (Homo sapiens) (UniProt P28223). The experiment is described as follows: 5-hydroxytryptamine receptor 2A (HTR2A) small molecule agonists, cell-based qHTS assay (AID 1963587). Also: nearly all actives have a fitted effect of over 30% in size. The conditions noted are these: HTR2A-CHO cells, calcium flux fluorescence, agonist mode; series mostly up to 76.8 µM. In a few lines: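 CHO cells stably expressing human HTR2A, plated 18 h, loaded with calcium dye 1 h at 37 C. Agonist mode: compounds added and intracellular calcium fluorescence recorded kinetically for 2 min at 1 sec intervals.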
5-hydroxytryptamine receptor 2A (Homo sapiens), sequence (P28223 whole entry, looked up): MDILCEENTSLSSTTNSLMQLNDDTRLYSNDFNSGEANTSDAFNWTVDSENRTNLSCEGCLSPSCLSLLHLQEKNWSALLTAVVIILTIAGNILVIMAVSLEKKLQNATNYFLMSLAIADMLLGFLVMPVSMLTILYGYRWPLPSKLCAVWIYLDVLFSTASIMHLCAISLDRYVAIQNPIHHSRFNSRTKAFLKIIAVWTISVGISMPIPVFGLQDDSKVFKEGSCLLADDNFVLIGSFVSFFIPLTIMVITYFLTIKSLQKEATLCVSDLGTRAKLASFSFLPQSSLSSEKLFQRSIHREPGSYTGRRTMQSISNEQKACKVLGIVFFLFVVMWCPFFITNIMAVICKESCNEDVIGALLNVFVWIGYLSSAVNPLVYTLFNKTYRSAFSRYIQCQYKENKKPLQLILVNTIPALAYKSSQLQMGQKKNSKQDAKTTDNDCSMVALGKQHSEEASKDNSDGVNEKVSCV
For orientation: Quantitative high-throughput screening tests each substance at several concentrations.
Consider `c1ccc2c(c1)CCCC2`, for which the Potency result was “inactive”.
Turning to `CC(=[OH+])/C=C(/C)[O-].CC(=[OH+])/C=C(\C)[O-].CC(=[OH+])/C=C(\C)[O-].[Al]`, the Potency result was “inactive”.
Regarding `CCCCCCI`, the Potency result is “inactive”.
Turning to `Oc1ccccc1Cl`, the Potency result is “inactive”.
Take `Oc1cc(Cl)ccc1Cl`: the Potency result is “inactive”.
As to `CC(C)(C)C(=O)Cl`, the Potency result is “inactive”.
Same read-out and setting: the same measure for `NNC(=S)NN`: “inactive”; for `O=[N+]([O-])c1ccc([As](=O)(O)O)cc1`: “inactive”; for `O=C(O)C(F)(F)C(F)(F)C(F)(F)C(F)(F)C(F)(F)C(F)(F)C(F)(F)C(F)(F)F`: “inactive”.
As to `C=CC1CC=CCC1` (stereo unspecified), the Potency entry was “inactive”.
For the molecule `ClC1C(Cl)C(Cl)C(Cl)C(Cl)C1Cl` (stereo unspecified), the Potency result is “inactive and 54.9 µM (active)”.
For the molecule `Cc1cccc([N+](=O)[O-])c1`, the Potency entry was “inactive”.
For `NC(=O)CF`, the Potency result was “inactive”.
In the case of `O=C(O)C1C2CCC(O2)C1C(=O)O` (stereo unspecified), the Potency entry was “inactive”.
As for `COC(=O)c1ccccc1C(=O)OC`, the Potency result was “inactive”.
For the molecule `Cc1ccccc1O`, the Potency result is “inactive”.
In the case of `CCC12COCN1COC2`, the Potency entry is “inactive”.
In the case of `C[Si](Cn1cncn1)(c1ccc(F)cc1)c1ccc(F)cc1`, the Potency entry is “inactive”.
On to `Cc1ccccc1CCl`, for which the Potency entry was “inactive”.
`N#Cc1cc([N+](=O)[O-])ccc1N`: the Potency entry is “inactive”.
For `CCOC(=O)CC(SP(=S)(OC)OC)C(=O)OCC` (stereo unspecified), the Potency entry is “inactive”.
On the same count and under the same terms, then `COc1ccc2c(c1OC)C(=O)O[C@@H]2[C@H]1c2cc3c(cc2CCN1C)OCO3`, with “inactive”.
On to `CC(C)(c1ccc(OCC2CO2)cc1)c1ccc(OCC2CO2)cc1` (stereo unspecified), for which the Potency result was “inactive”.
Consider `C=CCCl`, for which the Potency entry is “inactive”.
With `C/C(=N\NC(=O)Nc1cc(F)cc(F)c1)c1ncccc1C(=O)O`, the Potency entry was “inactive”.
Consider `C=CCOC(N)=O`, for which the Potency result is “inactive”.
As to `COC(=O)NC(=S)Nc1ccccc1NC(=S)NC(=O)OC`, the Potency entry is “inactive”.
`Cc1ccc2c(c1N)C(=O)c1ccccc1C2=O`: the Potency result is “inactive”.
As to `COP(=O)(OC)C(O)C(Cl)(Cl)Cl` (stereo unspecified), the Potency entry was “inactive”.
`CN(C)N`: the Potency result is “inactive”.
On to `O=C(O)C(Br)Br`, for which the Potency result is “inactive”.
As to `c1ccc(P(c2ccccc2)c2ccccc2)cc1`, the Potency result is “inactive”.
For the molecule `CN(C)CCC#N`, the Potency result was “inactive”.
The same measure, in the same setting: then `c1ccc2c(c1)sc1ccccc12`, with “inactive”.
The same measure, in the same setting: the same measure for `CCBr`: “inactive”.

A further experiment has as its target Muscarinic acetylcholine receptor M1 (Homo sapiens) (UniProt P11229). The experiment can be described thus: Cholinergic receptor muscarinic 1 (CHRM1) small molecule antagonists, cell-based qHTS assay (AID 1963588). Also: nearly all actives have a fitted effect of over 40% in size. The settings on record: CHRM1-CHO antagonist mode, calcium flux fluorescence; series mostly up to 61.5 µM. In a few lines: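 CHRM1-CHO calcium-flux assay, antagonist mode. Cells were seeded 18 h, dye-loaded 1 h at 37 C and given compound for 5 min at RT, then acetylcholine was added at 50nM. FDSS fluorescence was read 3 min; 15 concentrations, three runs.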
Turning to `Oc1ccc(C(c2ccc(O)cc2)(C(F)(F)F)C(F)(F)F)cc1`, the Potency entry is “inactive”.
Regarding `c1ccc2c(c1)CCCC2`, the Potency entry was “inactive”.
Consider `CC(=[OH+])/C=C(/C)[O-].CC(=[OH+])/C=C(\C)[O-].CC(=[OH+])/C=C(\C)[O-].[Al]`, for which the Potency result is “inactive”.
With `CCCCCCI`, the Potency entry is “inactive”.
On to `Oc1ccccc1Cl`, for which the Potency entry was “inactive”.
For the molecule `Oc1cc(Cl)ccc1Cl`, the Potency result is “inactive”.
For `CC(C)(C)C(=O)Cl`, the Potency entry is “inactive”.
For the molecule `NNC(=S)NN`, the Potency entry is “inactive”.
Same read-out and setting: the same measure for `O=[N+]([O-])c1ccc([As](=O)(O)O)cc1`: “inactive”.
Turning to `O=C(O)C(F)(F)C(F)(F)C(F)(F)C(F)(F)C(F)(F)C(F)(F)C(F)(F)C(F)(F)F`, the Potency was 4.21 µM (active).
Consider `C=CC1CC=CCC1` (stereo unspecified), for which the Potency result is “inactive”.
As to `ClC1C(Cl)C(Cl)C(Cl)C(Cl)C1Cl` (stereo unspecified), the Potency entry was “inactive”.
`Cc1cccc([N+](=O)[O-])c1`: the Potency entry was “inactive”.
Turning to `O=C(O)C1C2CCC(O2)C1C(=O)O` (stereo unspecified), the Potency entry is “inactive”.
Consider `COC(=O)c1ccccc1C(=O)OC`, for which the Potency result is “inactive”.
As for `Cc1ccccc1O`, the Potency result was “inactive”.
Same read-out and setting: the same measure for `CCC12COCN1COC2`: “inactive”; for `C[Si](Cn1cncn1)(c1ccc(F)cc1)c1ccc(F)cc1`: 42.1 µM (active); for `Cc1ccccc1CCl`: “inactive”.
In the case of `N#Cc1cc([N+](=O)[O-])ccc1N`, the Potency result was “inactive”.
On to `O=Cc1ccc(Cl)cc1Cl`, for which the Potency entry was “inactive”.
The same measure, in the same setting: the same measure for `CCOC(=O)CC(SP(=S)(OC)OC)C(=O)OCC` (stereo unspecified): “inactive”; for `NCC(O)c1ccc(O)cc1` (stereo unspecified): “inactive”.
As to `COc1ccc2c(c1OC)C(=O)O[C@@H]2[C@H]1c2cc3c(cc2CCN1C)OCO3`, the Potency entry was “inactive”.
Same read-out and setting: the same measure for `CC(C)(c1ccc(OCC2CO2)cc1)c1ccc(OCC2CO2)cc1` (stereo unspecified): “inactive”.
Same read-out and setting: then `C/C(=N\NC(=O)Nc1cc(F)cc(F)c1)c1ncccc1C(=O)O`, with “inactive”.
Take `C=CCOC(N)=O`: the Potency result is “inactive”.
The same measure, in the same setting: the same measure for `COC(=O)NC(=S)Nc1ccccc1NC(=S)NC(=O)OC`: “inactive”; for `Cc1ccc2c(c1N)C(=O)c1ccccc1C2=O`: “inactive”.
`COP(=O)(OC)C(O)C(Cl)(Cl)Cl` (stereo unspecified): the Potency entry was “inactive”.
The same measure, in the same setting: the same measure for `CN(C)N`: “inactive”; for `O=C(O)C(Br)Br`: “inactive”.
For `c1ccc(P(c2ccccc2)c2ccccc2)cc1`, the Potency entry was “inactive”.
`CN(C)CCC#N`: the Potency entry is “inactive”.
`c1ccc2c(c1)sc1ccccc12`: the Potency result was “inactive”.
For the molecule `CCBr`, the Potency entry is “inactive”.
